Most compounds without a hit are left out; they make up all but 1.6% or so of the library.
KCNQ2 block: inhibitors of rat KCNQ2 potassium channel; O88943; CHO-K1 KCNQ2, FluxOR thallium flux, 20 min; active compounds read low; B-score at 10 µM; actives 1.1% (n = 310,000);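 active = fluorescence ratio B-score at most minus 3 library SDs, with starting brightness B-score within 2 library SDs, cut at about -5.5 in these data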
KCNQ2 enhance: potentiators of rat KCNQ2 potassium channel | O88943 | CHO-K1 KCNQ2, FluxOR thallium flux fluorescence; active compounds read high | B-score at 10 µM | actives 0.54% (n = 310,000) | AID 2239;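 active = fluorescence ratio B-score at least 3 SD of library B-scores, with initial fluorescence B-score within 3 of them, cut at about 5.3 in these data; same plate scores as AID 2156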;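 note: B-score of peak minus minimum over baseline fluorescence ratio after K+ and Tl+ stimulus; positive B-score means potentiation of KCNQ2 with more thallium influx and brighter signal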
Kir21 conf inh: confirmation of mouse Kir2.1 potassium channel inhibitors; actives 41% (n = 2,300); Kir2.1-expressing cells, FluxOR thallium flux fluorescence; active compounds read low; Tl flux remaining, % of negative control (active compounds read low), % at 10 µM; shares compounds with KCNQ2 enhance;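 active = Primary-screen hit whose thallium flux fell at least 3 control SD below untreated wells in both duplicates, with normal baseline fluorescence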
Target sequence (P35561 whole entry, looked up): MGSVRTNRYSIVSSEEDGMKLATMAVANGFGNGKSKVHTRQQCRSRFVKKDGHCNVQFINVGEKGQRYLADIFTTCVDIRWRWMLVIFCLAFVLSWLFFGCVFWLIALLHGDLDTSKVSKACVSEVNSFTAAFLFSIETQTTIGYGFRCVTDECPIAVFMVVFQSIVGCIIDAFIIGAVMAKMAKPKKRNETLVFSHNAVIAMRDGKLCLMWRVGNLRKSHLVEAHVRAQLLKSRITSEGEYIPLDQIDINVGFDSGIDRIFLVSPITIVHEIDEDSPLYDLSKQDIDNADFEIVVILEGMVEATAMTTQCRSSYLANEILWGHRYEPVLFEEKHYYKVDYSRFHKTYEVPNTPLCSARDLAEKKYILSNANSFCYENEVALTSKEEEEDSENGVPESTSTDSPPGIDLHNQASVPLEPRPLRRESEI
HEK293 ctr: counter-screen for Kir2.1 inhibitors: effect in parental HEK293 cells; shares compounds with KCNQ2 enhance; FluxOR thallium flux fluorescence; 0% = unstimulated blank wells; FluxOR signal as % of negative control (100 = no effect), % at 10 µM; actives 19% (n = 2,300);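 active = dye signal at least 3 control SD above or below untreated wells in both duplicates, raw fluorescence within 3, either direction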;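 note: percent is based on the flux ratio of peak minus minimum fluorescence over baseline F0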
CHO-K1 ctr: alters thallium flux in parental CHO-K1 cells, KCNQ2 counter-screen; activity increase over 3SD of controls, % at 10 µM; FluxOR thallium flux fluorescence; zero = vehicle mean+3SD, 100% = vehicle-minus-blank window; AID 2282; shares compounds with KCNQ2 enhance; actives 43% (n = 1,200);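 active = signal rise of at least 3 SD above the untreated control mean, in both duplicate wells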;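 note: counter screen of KCNQ2 potentiator hits so any rise reflects channel-independent effects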
KCNQ1 pot spec: tests whether KCNQ2 potentiators also act on human KCNQ1; shares compounds with KCNQ2 enhance; CHO KCNQ1 stable, FluxOR thallium flux fluorescence; beyond 3SD, as % of vehicle-control signal; activation over 3SD threshold, % at 10 µM; actives 28% (n = 1,200); AID 2283;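 active = fluorescence ratio rise of at least 3 SD of vehicle wells above their mean, in both replicate wells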
KCNQ2 pot conf: confirmation of rat KCNQ2 potassium channel potentiators; shares compounds with KCNQ2 enhance; CHO-KCNQ2 cells, FluxOR thallium flux fluorescence; potentiation, less the hit threshold, % at 10 µM; actives 68% (n = 1,200);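 active = fluorescence ratio rising 3 SD or more over the vehicle control mean in both replicates, plus primary screen hit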;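 note: peak minus minimum thallium fluorescence divided by baseline after K/Tl stimulus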
Kir2-1 sel: mouse Kir2.1 off-target activity of KCNQ2 potentiators. shares compounds with KCNQ2 enhance. HEK293 Kir2.1, FluxOR thallium flux fluorescence. activity over 3SD threshold, % at 10 µM. actives 2% (n = 1,200);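 active = fluorescence ratio rise of at least 3 SD above the vehicle-control mean, seen in both replicates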
KCNQ2 W236L MoA: potentiates the retigabine-insensitive rat KCNQ2 W236L mutant channel | current increase over 3SD of negative controls (%), active compounds read high, % at 25 µM | shares compounds with KCNQ2 enhance | CHO KCNQ2-W236L, automated patch clamp current | actives 10% (n = 940);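 active = current increase at least 3 SD of the untreated controls above them in both duplicate recordings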
Of the large screens only hits and unclear results are named; the others gave an inactive call (follow-up assays come after a bar, where shown).

Cc1cccc(NC(=O)CNC(=O)c2ccc3nc[nH]c3c2)c1C	none (no result: KCNQ2 enhance)
Cc1cc(Br)ccc1S(=O)(=O)NCc1ccccc1	none (no result: KCNQ2 enhance)
O=C(NC1CCCCCCC1)c1cc(-c2ccccn2)nc2ccccc12	none (no result: KCNQ2 enhance)
COc1ccc(C(=O)Nc2cc(=O)[nH]c3ncnn23)cc1	none
CC(=O)N1N=C(c2ccccc2OC(=O)/C=C/c2ccccc2)CC1c1ccccc1 (stereo not given)	none (no result: KCNQ2 enhance)
CC(C)CNC(=O)[C@H](Cc1ccccc1)NC(=O)c1cccs1	none (no result: KCNQ2 enhance)
O=C(NNc1ccccc1)/C(=C\c1cccnc1)NC(=O)c1ccccc1	none (no result: KCNQ2 enhance)
O=C(NNC1=C(C(=O)C(F)(F)F)CCC1)c1cccc(O)c1	none
COCC(=O)N1CCC(Oc2ccc(C(=O)N3CCN(C)C[C@@H]3C(C)C)cc2)CC1	none
N#CCCN1CCCc2cc(N=Nc3ccc(C(F)(F)F)cc3)ccc21	none
Cn1c(-c2ccc3c(c2)OCO3)cnc1NCc1ccc(Cl)cc1	none (no result: KCNQ2 enhance) | Kir21 conf inh 21% | HEK293 ctr inactive
CC(=O)SCC(=O)N=c1sc2cc(F)ccc2n1C	KCNQ2 enhance 5.89 | Kir21 conf inh inactive | HEK293 ctr inactive | CHO-K1 ctr inactive | KCNQ1 pot spec inactive | KCNQ2 pot conf 5.6 | Kir2-1 sel inactive | KCNQ2 W236L MoA inactive
O=C(COC(=O)c1ccc([N+](=O)[O-])o1)Nc1cccc(S(=O)(=O)N2CCCCC2)c1	none
Cc1ccc([N+](=O)[O-])cc1NC(=O)C(C)Sc1nnc(C)n1CC1CCCO1 (stereo not given)	none
COc1ccc(-c2nc3c(-c4ccc(F)cc4)cnn3cc2C)cc1F	none (no result: KCNQ2 enhance)
Cc1sc(NC(=O)CN2CCOCC2)c(C(=O)c2ccccc2)c1C	none (no result: KCNQ2 enhance)
CC(CNS(=O)(=O)c1ccccc1)(c1ccccc1)N1CCCCC1 (stereo not given)	none
CCOc1ccc(N=Nc2ccc(O)c3ncccc23)cc1	KCNQ2 enhance 23 | Kir21 conf inh inactive | HEK293 ctr inactive | CHO-K1 ctr 13 | KCNQ1 pot spec 12 | KCNQ2 pot conf inactive | Kir2-1 sel inactive
CC(=O)N(CCC(Cc1ccccc1)c1ccco1)Cc1ccco1 (stereo not given)	KCNQ2 block -6.04 | Kir21 conf inh 37.5% | HEK293 ctr inactive
Cc1ccc(C)c(N2CCN(C(=O)CN3C(=S)NC(C)(C)CC3C)CC2)c1 (stereo not given)	none
O=C(CN(Cc1ccco1)C(=O)c1ccc(N2CCCC2=O)cc1)Nc1ccccc1C(F)(F)F	none (no result: KCNQ2 enhance)
Cn1ncc2c(O/N=C(\N)c3ccc(C(F)(F)F)cc3)ncnc21	KCNQ2 enhance 6 | Kir21 conf inh inactive | HEK293 ctr inactive | CHO-K1 ctr 20 | KCNQ1 pot spec 5.7 | KCNQ2 pot conf inactive | Kir2-1 sel inactive
Cc1cc(NC(=O)CSc2nnc(COc3cccc(C)c3C)n2Cc2ccco2)no1	none
CCn1cc(/C=N/NC(=O)c2ccc3c(c2)OCO3)c(C)n1	KCNQ2 enhance 6.3 | Kir21 conf inh inactive | HEK293 ctr inactive | CHO-K1 ctr inactive | KCNQ1 pot spec inactive | KCNQ2 pot conf inactive | Kir2-1 sel inactive
CCCCCCCC/C=C\CCCCCCCC(=O)O	KCNQ2 enhance 6.8 | Kir21 conf inh inactive | HEK293 ctr inactive | CHO-K1 ctr inactive | KCNQ1 pot spec 33 | KCNQ2 pot conf inactive | Kir2-1 sel inactive
COc1cc(C(=O)OCC(=O)N2CCC(Cc3ccccc3)CC2)cc(OC)c1OC	KCNQ2 enhance 5.6 | Kir21 conf inh inactive | HEK293 ctr 67% | CHO-K1 ctr inactive | KCNQ1 pot spec inactive | KCNQ2 pot conf 35 | Kir2-1 sel inactive | KCNQ2 W236L MoA inactive
COc1cc(Br)cc(/C=N/NC(=O)Cc2ccccc2)c1O	KCNQ2 enhance 5.3 | Kir21 conf inh inactive | HEK293 ctr 72% | CHO-K1 ctr inactive | KCNQ1 pot spec inactive | KCNQ2 pot conf 8.0 | Kir2-1 sel inactive | KCNQ2 W236L MoA inactive
C=CCn1c(SCC(N)=O)nnc1-c1cccc(Br)c1	none
Cc1cc(Oc2ccc(N)cn2)cc(C)c1Cl	none
O=C(CN1CCN(S(=O)(=O)N2CCCCC2)CC1)Nc1ccc(Cl)c(Cl)c1	none (no result: KCNQ2 enhance)
CCN(CC)c1ccc(NC(=O)c2ccco2)c(C)c1	none
O=C(CSc1nnnn1-c1cccc2c1CCCC2)N1CCCCC1	KCNQ2 enhance 6.2 | Kir21 conf inh 70% | HEK293 ctr inactive | CHO-K1 ctr 69 | KCNQ1 pot spec inactive | KCNQ2 pot conf inactive | Kir2-1 sel inactive
O=C(O)CCC(=O)NNC(=O)CCC1CCCCC1	none
CCC(C)C(NS(=O)(=O)c1ccc(C)cc1)C(=O)O (stereo not given)	none
CCOC(=O)c1c(NC(=S)N2CCOCC2)sc(C)c1C	none (no result: KCNQ2 enhance)
Cn1c(=NC(=O)CCS(=O)(=O)c2ccccc2)sc2cc(F)ccc21	none (no result: KCNQ2 enhance)
O=C(Nc1nnc(COc2ccc(Cl)cc2)s1)c1ccco1	none (no result: KCNQ2 enhance)
C=CCn1c(Cc2cccs2)nnc1SC/C=C/c1ccccc1	none (no result: KCNQ2 enhance) | Kir21 conf inh 31% | HEK293 ctr inactive
CC(C)N(C)S(=O)(=O)c1ccc(NC(=O)CSC(=S)N2CCCC2)cc1	none
c1ccc(Nc2c3c(nc4ccccc24)CCC3)cc1	none
CCN(CC)C(=O)C(Oc1ccc(S(=O)(=O)N2CCCC2)cc1[N+](=O)[O-])c1ccccc1 (stereo not given)	none
Clc1ccc(/C=C/c2nc3ccccc3[nH]2)cc1	none (no result: KCNQ2 enhance)
OCc1cn(-c2ccccc2)nc1-c1ccc(-c2nn(-c3ccccc3)cc2CO)cc1	none
Cc1[nH]n(-c2ccccc2)c(=O)c1C(C[N+](=O)[O-])c1ccccc1Cl (stereo not given)	none (no result: KCNQ2 enhance)
COc1ccc(C(CNC(=O)COc2ccccc2C)N2CCCC2)cc1 (stereo not given)	none (no result: KCNQ2 enhance)
COc1ccccc1/C=C(\NC(=O)c1ccccc1)C(=O)NCc1ccco1	none | Kir21 conf inh inactive | HEK293 ctr inactive
Cn1nc(C(F)(F)F)c2cc(NC(=O)OCc3ccc(C(C)(C)C)cc3)sc21	KCNQ2 enhance 6.3 | Kir21 conf inh inactive | HEK293 ctr inactive | CHO-K1 ctr 38 | KCNQ1 pot spec inactive | KCNQ2 pot conf inactive | Kir2-1 sel inactive
Cc1ccccc1NC(=O)CC1SC(=Nc2ccc(O)cc2)NC1=O (stereo not given)	none

Screening data (PubChem)
